Test results: PubChem BioAssay (NCI)
Compounds without any hit were thinned out: in the full panel of roughly 79,000, 15% have a hit. The source made the active and inactive calls. Cut-off read from the data, not from the text of the source: active = growth inhibition above about 70%; inactive = the rest.

Tests used:
[1] = NCI Yeast Anticancer Drug Screen. Data for the rad52 strain (AID 147);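 note: 0% = growth of vehicle-treated control cultures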; conditions: S. cerevisiae rad52 mutant growth inhibition, stronger effect = higher value
How it was run: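 Vehicle-treated cultures served as the reference for growth inhibition of compound-exposed yeast bearing a DNA repair mutation.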

[2] = NCI Yeast Anticancer Drug Screen. Data for the wt1 strain (AID 149);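 note: 0% = growth of vehicle-treated wt1 cultures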; conditions: S. cerevisiae wt1 strain (SPY 50644) growth inhibition, stronger effect = higher value
How it was run: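 Each compound is tested on wt1 yeast and the loss of growth versus vehicle gives the inhibition value.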

[3] = NCI Yeast Anticancer Drug Screen. Data for the rad50EPP+ strain (AID 151);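 note: 0% = growth of vehicle-treated control cultures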; conditions: S. cerevisiae rad50 mutant strain, stronger effect = higher value
How it was run: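 In this screen, rad50EPP+ yeast were exposed to compounds. Growth inhibition was scored against vehicle-treated controls.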

[4] = NCI Yeast Anticancer Drug Screen. Data for the mgt1 strain (AID 153); conditions: S. cerevisiae mgt1 mutant growth inhibition, stronger effect = higher value
How it was run: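 mgt1 strain exposed; growth vs vehicle control recorded as inhibition.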

[5] = NCI Yeast Anticancer Drug Screen. Data for the rad50 strain (AID 155);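 note: 0% = growth of vehicle-only cultures of the same strain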; conditions: S. cerevisiae rad50 strain growth inhibition, stronger effect = higher value
How it was run: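 Vehicle-treated cultures provide the reference for the growth inhibition reported for compound-exposed, repair-deficient yeast.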

[6] = NCI Yeast Anticancer Drug Screen. Data for the mec2-1 strain (AID 157); conditions: S. cerevisiae mec2-1 strain, stronger effect = higher value
How it was run: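 Vehicle-treated cultures served as reference for growth inhibition of compound-exposed mec2-1 yeast.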

[7] = NCI Yeast Anticancer Drug Screen. Data for the rad14 strain (AID 159);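 note: 0% = growth of vehicle-treated control cultures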; conditions: S. cerevisiae rad14 strain growth inhibition, stronger effect = higher value
How it was run: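 Inhibition of growth is reported for a repair-deficient yeast mutant following compound treatment, calculated relative to cultures that received vehicle.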

[8] = NCI Yeast Anticancer Drug Screen. Data for the sgs1 mgt1 strain (AID 161);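 note: 0% = growth of cultures given vehicle only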; conditions: S. cerevisiae sgs1 mgt1 strain, stronger effect = higher value
How it was run: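 Mutant yeast exposed to compound; growth scored against vehicle-only wells.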

[9] = NCI Yeast Anticancer Drug Screen. Data for the CLN2oe strain (AID 163);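 note: 0% = growth of vehicle-only control cultures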; conditions: S. cerevisiae CLN2oe strain, stronger effect = higher value
How it was run: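 Inhibition relative to vehicle-treated yeast is reported. Cells: strain with genetic alteration in cell-cycle control, grown with compound.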

[10] = NCI Yeast Anticancer Drug Screen. Data for the cln2 rad14 strain (AID 165);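 note: 0% = growth equal to vehicle treated cultures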; conditions: S. cerevisiae cln2 rad14 strain, stronger effect = higher value
How it was run: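 Each compound was tested on cln2 rad14 yeast. Inhibition of growth was calculated against vehicle-exposed controls.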

[11] = NCI Yeast Anticancer Drug Screen. Data for the bub3 strain (AID 167); conditions: S. cerevisiae bub3 mutant strain, stronger effect = higher value
How it was run: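 Mutant yeast screening strain plus compound; vehicle-treated cultures serve as the 0% inhibition reference.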

[12] = NCI Yeast Anticancer Drug Screen. Data for the wt2 strain (AID 169); conditions: S. cerevisiae wt2 strain growth inhibition, stronger effect = higher value
How it was run: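 Inhibition of yeast growth was determined after compound treatment, normalised to controls receiving only vehicle.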

[13] = NCI Yeast Anticancer Drug Screen. Data for the sgs1 strain (AID 173);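 note: 0% = growth of vehicle-only control cultures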; conditions: S. cerevisiae sgs1 mutant, stronger effect = higher value
How it was run: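 Screen format: yeast with repair or checkpoint alterations, compound exposure, growth read relative to vehicle.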

[14] = NCI Yeast Anticancer Drug Screen. Data for the mlh1 rad18 strain (AID 175); conditions: S. cerevisiae mlh1 rad18 strain growth inhibition, stronger effect = higher value
How it was run: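 Vehicle-treated cultures served as the reference for growth inhibition in a yeast strain carrying DNA damage repair alterations exposed to each compound.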

[15] = NCI Yeast Anticancer Drug Screen. Data for the rad18 strain (AID 177); conditions: S. cerevisiae rad18 mutant growth inhibition, stronger effect = higher value
How it was run: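 Test articles were incubated with altered yeast defective in DNA damage repair. Results are given as inhibition of growth versus vehicle.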

[16] = at 5.0 µM (retest, dose inferred, filed as 0.5)
[17] = at 50.0 µM (retest, dose inferred, filed as 5.0)

Measured: growth inhibition

CC1=CN2C(c3ccccc3)=NON(c3ccc(C)cn3)C2C=C1 (stereo unspecified)
inactive: [1]; at 1.2 µM 2% | [1]; at 3.7 µM 4% | [1]; at 11.0 µM -3% | [1]; at 33.0 µM 1% | [1]; at 100.0 µM -7% | [2]; at 1.2 µM -3% | [2]; at 3.7 µM -3% | [2]; at 11.0 µM -3% | [2]; at 33.0 µM -3% | [2]; at 100.0 µM -5% | [3]; at 1.2 µM 6% | [3]; at 3.7 µM 1% | [3]; at 11.0 µM 0% | [3]; at 33.0 µM -2% | [3]; at 100.0 µM -11% | [4]; at 1.2 µM -2% | [4]; at 3.7 µM 0% | [4]; at 11.0 µM -2% | [4]; at 33.0 µM -1% | [4]; at 100.0 µM -3% | [5]; at 1.2 µM 6% | [5]; at 3.7 µM 2% | [5]; [16] -5% | [5]; at 11.0 µM -6% | [5]; at 33.0 µM 1% | [5]; [17] 12% | [5]; at 50.0 µM -4.35% | [5]; at 100.0 µM -11% | [6]; at 1.2 µM -3% | [6]; at 3.7 µM -2% | [6]; [16] -24% | [6]; at 11.0 µM -3% | [6]; at 33.0 µM -2% | [6]; [17] -21% | [6]; at 50.0 µM 19.8% | [6]; at 100.0 µM -4% | [7]; at 1.2 µM 4% | [7]; at 3.7 µM 0% | [7]; at 11.0 µM -4% | [7]; at 33.0 µM -2% | [7]; at 100.0 µM -9% | [8]; [16] -15% | [8]; [17] 20% | [8]; at 50.0 µM 18% | [9]; at 1.2 µM 2% | [9]; at 3.7 µM -2% | [9]; at 11.0 µM -4% | [9]; at 33.0 µM -2% | [9]; at 100.0 µM -7% | [10]; [16] -23% | [10]; [17] -17% | [10]; at 50.0 µM -12.7% | [11]; at 1.2 µM -2% | [11]; at 3.7 µM -2% | [11]; [16] -25% | [11]; at 11.0 µM -6% | [11]; at 33.0 µM -4% | [11]; [17] 10% | [11]; at 50.0 µM 46% | [11]; at 100.0 µM -4% | [12]; at 1.2 µM -7% | [12]; at 3.7 µM -7% | [12]; at 11.0 µM -10% | [12]; at 33.0 µM -13% | [12]; at 100.0 µM -7% | [13]; at 1.2 µM -23% | [13]; at 3.7 µM -16% | [13]; at 11.0 µM -2% | [13]; at 33.0 µM -7% | [13]; at 100.0 µM 2% | [14]; [16] -15% | [14]; [17] 50% | [14]; at 50.0 µM 1.65% | [15]; at 1.2 µM 3% | [15]; at 3.7 µM 3% | [15]; at 11.0 µM -1% | [15]; at 33.0 µM 1% | [15]; at 100.0 µM -7%

CCCCS/C(=C(/C#N)C(N)=O)c1cc2c([nH]1)CCCC2
active: [1]; at 100.0 µM 72% | [11]; [17] 71% | [11]; at 50.0 µM 83.5% | [11]; at 100.0 µM 81% | [12]; at 100.0 µM 98% | [13]; at 100.0 µM 72%
inactive: [1]; at 1.2 µM 24% | [1]; at 3.7 µM 26% | [1]; at 11.0 µM 33% | [1]; at 33.0 µM 40% | [2]; at 1.2 µM -9% | [2]; at 3.7 µM 0% | [2]; at 11.0 µM -8% | [2]; at 33.0 µM -12% | [2]; at 100.0 µM 56% | [3]; at 1.2 µM 11% | [3]; at 3.7 µM 13% | [3]; at 11.0 µM 11% | [3]; at 33.0 µM 22% | [3]; at 100.0 µM 31% | [4]; at 1.2 µM -7% | [4]; at 3.7 µM -21% | [4]; at 11.0 µM -21% | [4]; at 33.0 µM -14% | [4]; at 100.0 µM 49% | [5]; at 1.2 µM 25% | [5]; at 3.7 µM 23% | [5]; [16] 16% | [5]; at 11.0 µM 24% | [5]; at 33.0 µM 28% | [5]; [17] 30% | [5]; at 50.0 µM 41.2% | [5]; at 100.0 µM 48% | [6]; at 1.2 µM -8% | [6]; at 3.7 µM -22% | [6]; [16] -1% | [6]; at 11.0 µM -17% | [6]; at 33.0 µM -34% | [6]; [17] 13% | [6]; at 50.0 µM 62.4% | [6]; at 100.0 µM 52% | [7]; at 1.2 µM -11% | [7]; at 3.7 µM -9% | [7]; at 11.0 µM -13% | [7]; at 33.0 µM -16% | [7]; at 100.0 µM 62% | [8]; [16] 9% | [8]; [17] 31% | [8]; at 50.0 µM 60.5% | [9]; at 1.2 µM -21% | [9]; at 3.7 µM -19% | [9]; at 11.0 µM -18% | [9]; at 33.0 µM -32% | [9]; at 100.0 µM 56% | [10]; [16] 8% | [10]; [17] 24% | [10]; at 50.0 µM 54.2% | [11]; at 1.2 µM -37% | [11]; at 3.7 µM -36% | [11]; [16] 4% | [11]; at 11.0 µM -30% | [11]; at 33.0 µM -6% | [12]; at 1.2 µM -13% | [12]; at 3.7 µM -17% | [12]; at 11.0 µM -16% | [12]; at 33.0 µM 6% | [13]; at 1.2 µM 12% | [13]; at 3.7 µM 17% | [13]; at 11.0 µM 18% | [13]; at 33.0 µM 22% | [14]; [16] 13% | [14]; [17] 46% | [14]; at 50.0 µM -32.3% | [15]; at 1.2 µM 0% | [15]; at 3.7 µM -13% | [15]; at 11.0 µM -24% | [15]; at 33.0 µM -19% | [15]; at 100.0 µM 44%

CNC(=O)OCc1c2ccncc2c(C)c2c1[nH]c1ccccc12
inactive: [1]; at 1.2 µM 59% | [2]; at 1.2 µM 2% | [2]; at 3.7 µM 6% | [2]; at 11.0 µM 6% | [2]; at 33.0 µM 21% | [2]; at 100.0 µM 56% | [3]; at 1.2 µM 1% | [3]; at 3.7 µM 17% | [3]; at 11.0 µM 14% | [3]; at 33.0 µM 31% | [3]; at 100.0 µM 45% | [4]; at 1.2 µM 2% | [4]; at 3.7 µM 21% | [4]; at 11.0 µM 18% | [4]; at 33.0 µM 34% | [4]; at 100.0 µM 55% | [5]; at 1.2 µM 33% | [5]; [16] 61% | [5]; at 50.0 µM 56.4% | [6]; at 1.2 µM 13% | [6]; at 3.7 µM 60% | [6]; [16] 56% | [7]; at 1.2 µM 23% | [8]; [16] 40% | [8]; [17] 13% | [8]; at 50.0 µM 51.5% | [9]; at 1.2 µM 6% | [9]; at 3.7 µM 19% | [9]; at 11.0 µM 21% | [9]; at 33.0 µM 34% | [9]; at 100.0 µM 57% | [10]; [16] 44% | [11]; at 1.2 µM -41% | [11]; at 3.7 µM -56% | [11]; [16] -12% | [11]; at 11.0 µM -27% | [11]; at 33.0 µM 0% | [11]; [17] -48% | [11]; at 50.0 µM -12.1% | [11]; at 100.0 µM 39%
active: [1]; at 3.7 µM 82% | [1]; at 11.0 µM 88% | [1]; at 33.0 µM 90% | [1]; at 100.0 µM 88% | [5]; at 3.7 µM 72% | [5]; at 11.0 µM 82% | [5]; at 33.0 µM 86% | [5]; [17] 75% | [5]; at 100.0 µM 82% | [6]; at 11.0 µM 84% | [6]; at 33.0 µM 90% | [6]; [17] 89% | [6]; at 50.0 µM 73.8% | [6]; at 100.0 µM 87% | [7]; at 3.7 µM 80% | [7]; at 11.0 µM 89% | [7]; at 33.0 µM 92% | [7]; at 100.0 µM 89% | [10]; [17] 84% | [10]; at 50.0 µM 83.2%
